# Source: PubChem BioAssay AID504912 (The Scripps Research Institute Molecular Screening Center, 2011)
# This is one part of the list. The source made the active and inactive calls. No rule for the calls is given here.
# Assay: OPRM1-OPRD1 heterodimer inverse agonism – cell-based, luminescence, counter-screen for HTR5A inverse agonist project (AID 504912);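 also: 0% = cells with DMSO and 100% = wells without cells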
# Details: U2OS counter-screen cells, complementation luminescence; at 9.3 µM; hits give high values
row,Compound,inhibition
1,O=C(/C=C/c1ccc(Cl)c([N+](=O)[O-])c1)c1ccc(O)cc1,-15.2% (inactive)
2,CCCCCCCCc1c(O)nc(-n2[nH]c(C)c(CCO)c2=O)[nH]c1=O,-29.4% (inactive)
3,COc1ccc(-c2nnc(SC(C)C(=O)NC3CC3)o2)cc1 (configuration not stated),-19.6% (inactive)
4,Cc1noc(C)c1COc1cccc(C(=O)Nc2cccnc2)c1,3.69% (inactive)
5,Cc1cc(C)n(-c2ccc(Cl)c(C(=O)O)n2)n1,-60.3% (inactive)
6,O=c1ccc2c(-c3ccccc3S(=O)(=O)O)c3ccc(O)c(O)c3oc-2c1O,-10.2% (inactive)
7,CCOC(=O)NC(=O)C(=CNc1cccc(OC)c1)C(=O)NC(=O)OCC,-172% (inactive)
